From PubChem BioAssay (EPA / NIEHS) come the findings set out here.

In assay [1] the target is Bile acid receptor (Homo sapiens) (UniProt Q96RI1). As to the kind of experiment: ATG_IR1_CIS: Attagene CIS-FACTORIAL HepG2 Assay for human Nuclear Receptor Subfamily 1 Group H Member 4 (NR1H4), IR1 submotif (AID 2282946). The conditions noted are these: IR1 reporter transcription, actives raise or lower the signal. In a few lines: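 Readout: reporter transcript levels by RT-PCR with fluorescent capillary electrophoresis, from HepG2 cells transiently transfected with multiplexed cis-regulated reporters and dosed 24 h. Gain- or loss-of-signal fitted versus DMSO negative control.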

Assay [2] can be described thus: ATG_ISRE_CIS: Attagene CIS-FACTORIAL HepG2 Assay for human Interferon Regulatory Factor 1 (IRF1) binding to an Interferon-Stimulated Response Element (ISRE) (AID 2282948). The conditions noted are these: HepG2 ISRE cis-reporter (Attagene), mRNA transcription readout; actives raise or lower the signal. In a few lines: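 Multiplexed mRNA reporter readout in human liver HepG2 cells: cis-element-driven reporters transfected, compound added for 24 h, transcripts amplified, fluorescently labelled and sized by capillary electrophoresis; curve fitting bidirectional against DMSO.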

Assay [3] in a line: ATG_M_32_CIS: Attagene CIS-FACTORIAL HepG2 Assay for M32 Transcription Factor (Internal Marker) (AID 2282949).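 Note: background control marker of the multiplexed CIS panel rather than a real target.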 The conditions noted are these: HepG2 Attagene cis-factorial M32 reporter, mRNA; actives raise or lower the signal. An outline of the steps: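 Using DMSO as baseline, bidirectional curve fits were applied to reporter mRNA signals. These came from transiently transfected HepG2 cells exposed for 24 h, with RNA analysed by RT-PCR, FAM primer extension, HpaI digestion and CE.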

Assay [4] in a line: ATG_M_06_CIS: Attagene CIS-FACTORIAL HepG2 Assay for M06 Transcription Factor (Internal Marker) (AID 2282950). The conditions noted are these: HepG2 Attagene CIS-FACTORIAL M06 internal marker reporter; actives raise or lower the signal. In a few lines:
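Steps: transfect HepG2 with multiplexed cis-element reporter constructs; dose chemical 24 h; extract RNA with DNase treatment; reverse-transcribe, PCR-amplify, 6-FAM label, HpaI digest; separate fragments by capillary electrophoresis. Activity fitted both directions versus DMSO.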

For assay [5], the target named is Hypoxia-inducible factor 1-alpha (Homo sapiens) (UniProt Q16665). As to the kind of experiment: ATG_HIF1a_CIS: Attagene CIS-FACTORIAL HepG2 Assay for human Hypoxia Inducible Factor 1 (HIF1A) (AID 2282951). Conditions: HepG2 Attagene cis-factorial HIF1a reporter transcription; actives raise or lower the signal. An outline of the steps:
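Dosed 24 h, transfected HepG2 cells yielded total RNA whose reporter transcripts were RT-PCR-amplified and sized by capillary electrophoresis using fluorescent labelling; DMSO defined baseline, with gain and loss of signal both fitted.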

Assay [6] deals with Hepatocyte nuclear factor 6 (Homo sapiens) (UniProt Q9UBC0). The assay is described as follows: ATG_HNF6_CIS: Attagene CIS-FACTORIAL HepG2 Assay for human Hepatocyte Nuclear Factor 6 (HNF6) (AID 2282952). The conditions noted are these: HepG2 Attagene cis-factorial HNF6 reporter transcription; actives raise or lower the signal. In a few lines:
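Activity values derive from bidirectional fitting against DMSO of reporter mRNA levels, measured by capillary electrophoresis of labelled RT-PCR products from HepG2 cells exposed 24 h.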

Assay [7] concerns the target Heat shock factor protein 1 (Homo sapiens) (UniProt Q00613). The assay is described as follows: ATG_HSE_CIS: Attagene CIS-FACTORIAL HepG2 Assay for human Heat Shock Transcription Factor 1 (HSE) (AID 2282953). Conditions: HepG2 HSE cis-reporter, Attagene RNA transcription; actives raise or lower the signal. In a few lines: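 Cells were transfected with cis-element-driven reporter constructs, dosed for 24 h, then total RNA was reverse-transcribed and reporter cDNA amplified, FAM-labelled and digested with HpaI. Fragments were resolved by capillary electrophoresis; gain or loss was fitted against DMSO.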

The nature of assay [8]: ATG_MRE_CIS: Attagene CIS-FACTORIAL HepG2 Assay for human Metal Responsive Element (MRE) (AID 2282954). The conditions noted are these: HepG2 MRE cis-reporter transcription, Attagene multiplex; actives raise or lower the signal. An outline of the steps: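 Readout: capillary electrophoresis of 6-FAM-labelled, HpaI-digested RT-PCR reporter products. System: HepG2 cells carrying transient multiplexed cis reporters, dosed 24 h. Analysis: bidirectional fit, DMSO baseline.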

The nature of assay [9]: ATG_PBREM_CIS: Attagene CIS-FACTORIAL HepG2 Assay for human Phenobarbital-responsive Enhancer Module (PBREM) (AID 2282955). Conditions: HepG2 PBREM cis-reporter, Attagene multiplexed transcription; actives raise or lower the signal. In a few lines: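 Transfected liver-derived HepG2 cells exposed 24 h; PBREM reporter transcript quantified via RT-PCR and capillary electrophoresis, with activity in either direction referenced to DMSO.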

The target in assay [10] is Paired box protein Pax-6 (Homo sapiens) (UniProt P26367). The assay is described as follows: ATG_Pax6_CIS: Attagene CIS-FACTORIAL HepG2 Assay for human Paired Box 6 (PAX6) (AID 2282956). The conditions noted are these: HepG2 CIS-FACTORIAL PAX6 reporter transcription, RNA readout; actives raise or lower the signal. An outline of the steps: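 Fluorescent RT-PCR products separated by capillary electrophoresis report PAX6-linked promoter mRNA in HepG2 cells 24 h post-dose. Curves fitted bidirectionally, DMSO as negative control.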

Assay [11] can be described thus: ATG_PXRE_CIS: Attagene CIS-FACTORIAL HepG2 Assay for human Pregnane X Receptor Element (PXRE) (AID 2282957). The conditions noted are these: HepG2 Attagene CIS-FACTORIAL PXRE reporter, mRNA; actives raise or lower the signal. In a few lines:
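Fluorescent capillary electrophoresis of amplified reporter cDNA gave the signal, collected 24 h after dosing HepG2 cells that held transfected cis-element reporter constructs.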

Assay [12] in a line: ATG_PPRE_CIS: Attagene CIS-FACTORIAL HepG2 Assay for human Peroxisome Proliferator-activated Response Element (PPRE) (AID 2282958). Conditions: HepG2 PPRE cis-element reporter, Attagene transcription factor profiling; actives raise or lower the signal. An outline of the steps:
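Measured endpoint: PPRE-controlled reporter mRNA, detected by RT-PCR and capillary electrophoresis fluorescence, from transiently transfected HepG2 cells 24 h after dosing. Curves fitted in both directions using DMSO baseline.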

The nature of assay [13]: ATG_Sox_CIS: Attagene CIS-FACTORIAL HepG2 Assay for human SRY-box transcription factor (SOX) (AID 2282960). Conditions: HepG2 Attagene cis-factorial SOX reporter, mRNA; actives raise or lower the signal. An outline of the steps:
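Gain- or loss-of-signal endpoint, fitted bidirectionally with DMSO as negative control. Based on reporter mRNA from transfected HepG2 cells harvested 24 h post-treatment and quantified via RT-PCR and capillary electrophoresis.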

In assay [14] the target is Transcription factor Sp1 (Homo sapiens) (UniProt P08047). The assay is described as follows: ATG_Sp1_CIS: Attagene CIS-FACTORIAL HepG2 Assay for human Specificity Protein 1 (Sp1) (AID 2282961). The conditions noted are these: HepG2 Sp1 cis-reporter transcription, actives raise or lower the signal. An outline of the steps:
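Endpoint reflects endogenous Sp1 transcriptional activity, not an exogenous fusion protein: HepG2 cells with transfected cis-regulated reporters, 24 h dosing, RT-PCR/capillary electrophoresis mRNA read-out, DMSO-normalised bidirectional fit.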

Assay [15] is described as follows: ATG_SREBP_CIS: Attagene CIS-FACTORIAL HepG2 Assay for human Sterol Regulatory Element Binding (SREBP) (AID 2282962). The conditions noted are these: HepG2 Attagene cis-factorial SREBP reporter, mRNA; actives raise or lower the signal. In a few lines: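 Endogenous factor activity is measured in HepG2 through multiplexed reporter units under cis-element control. Following a 24 h incubation, reporter transcripts are reverse-transcribed, PCR-amplified and sized by capillary electrophoresis; activity is fitted in both directions relative to DMSO.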

Assay [16] concerns the target Signal transducer and activator of transcription 3 (Homo sapiens) (UniProt P40763). The assay is described as follows: ATG_STAT3_CIS: Attagene CIS-FACTORIAL HepG2 Assay for human Signal Transducer and Activator of Transcription 3 (STAT3) (AID 2282963). Conditions: HepG2, Attagene cis-factorial STAT3 reporter transcription; actives raise or lower the signal. An outline of the steps: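 Uses human liver HepG2 transiently carrying cis-regulated reporter transcription units. Following 24 h dosing, reporter mRNA induction was detected by RT-PCR and capillary electrophoresis, analysed bidirectionally versus DMSO.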

Assay [17] is described as follows: ATG_TA_CIS: Attagene CIS-FACTORIAL HepG2 Assay for human TA Basal Promoter (AID 2282964). Conditions: HepG2 Attagene CIS-factorial TA basal promoter reporter; actives raise or lower the signal. An outline of the steps:
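Steps: transfect HepG2 with MRTUs; dose 24 h; isolate RNA, DNase-treat, reverse-transcribe; PCR and FAM-label reporter cDNA; digest with HpaI 2h at 37 C; run capillary electrophoresis. Activity fitted both directions against DMSO.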

The nature of assay [18]: ATG_TCF_b_cat_CIS: Attagene CIS-FACTORIAL HepG2 Assay for human T-Cell-Factor with beta-catenin (TCF/b-cat) (AID 2282965). Conditions: HepG2 TCF/beta-catenin cis-reporter transcription, actives raise or lower the signal. An outline of the steps: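 HepG2 cells transiently transfected with multiple cis-promoter-regulated reporter transcription units, so endogenous transcription factor activity is measured. Reporter mRNA read 24 hours after dosing by RT-PCR, fluorescent labelling and capillary electrophoresis; bidirectional fitting against DMSO.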

Assay [19] can be described thus: ATG_GRE_CIS: Attagene CIS-FACTORIAL HepG2 Assay for human Glucocorticoid Response Elements (GRE) (AID 2282947). Conditions: HepG2 GRE cis-reporter, Attagene multiplex mRNA; actives raise or lower the signal. An outline of the steps: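 HepG2, transient cis-reporter transfection, 24 h. Reporter mRNA: RT-PCR then CE, fluorescence. Fit both directions vs DMSO.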
Assay [20] is described as follows: ATG_RORE_CIS: Attagene CIS-FACTORIAL HepG2 Assay for human RAR-related Orphan Receptor Element (RORE) (AID 2282959). Conditions: HepG2 Attagene cis-factorial RORE reporter, mRNA; actives raise or lower the signal. An outline of the steps: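 Transiently transfected HepG2 reporter cells were treated 24 h. Reporter transcripts were detected by RT-PCR and capillary electrophoresis, with bidirectional fitting against DMSO.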

Several values for one entry are separate records, joined by “and”; a condition that tells them apart may be missing. Identical values can stand only once. Some compounds were tested as several samples or in several runs, with calls that do not always agree. Activity calls are given as the source filed them. Rule for the calls: active = hit-call score of the fitted dose curve at least 0.9, where 1 is the maximum; inactive = score below 0.9.

Chain of Paired box protein Pax-6 (Homo sapiens) (P26367 whole entry, looked up): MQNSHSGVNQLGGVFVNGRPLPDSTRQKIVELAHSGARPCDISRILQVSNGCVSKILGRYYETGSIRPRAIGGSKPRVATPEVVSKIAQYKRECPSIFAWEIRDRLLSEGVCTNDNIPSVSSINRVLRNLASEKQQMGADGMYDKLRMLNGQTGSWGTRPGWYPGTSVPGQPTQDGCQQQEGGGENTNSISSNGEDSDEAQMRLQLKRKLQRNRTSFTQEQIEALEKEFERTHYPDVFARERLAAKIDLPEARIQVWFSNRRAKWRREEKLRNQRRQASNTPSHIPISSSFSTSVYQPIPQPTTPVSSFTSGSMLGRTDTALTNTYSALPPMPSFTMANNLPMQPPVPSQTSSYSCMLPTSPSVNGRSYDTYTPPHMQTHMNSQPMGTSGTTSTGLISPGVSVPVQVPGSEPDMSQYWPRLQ
Chain of Heat shock factor protein 1 (Homo sapiens) (Q00613 whole entry, looked up, the tested form may be a part): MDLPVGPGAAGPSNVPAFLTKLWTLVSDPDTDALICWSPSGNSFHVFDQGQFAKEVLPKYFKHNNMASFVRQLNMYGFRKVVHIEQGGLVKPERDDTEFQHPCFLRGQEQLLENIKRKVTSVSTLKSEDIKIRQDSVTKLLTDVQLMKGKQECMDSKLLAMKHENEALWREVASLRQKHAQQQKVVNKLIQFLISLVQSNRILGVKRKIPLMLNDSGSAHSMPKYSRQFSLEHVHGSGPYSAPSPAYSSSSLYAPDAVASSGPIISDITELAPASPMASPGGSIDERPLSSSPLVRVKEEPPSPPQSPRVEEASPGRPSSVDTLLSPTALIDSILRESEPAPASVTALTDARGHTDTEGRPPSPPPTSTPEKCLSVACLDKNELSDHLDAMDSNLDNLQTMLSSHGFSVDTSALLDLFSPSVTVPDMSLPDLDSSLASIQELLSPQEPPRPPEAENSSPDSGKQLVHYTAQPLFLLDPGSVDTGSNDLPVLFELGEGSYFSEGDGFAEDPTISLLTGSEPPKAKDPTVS
Chain of Transcription factor Sp1 (Homo sapiens) (P08047 whole entry, looked up, the tested form may be a part): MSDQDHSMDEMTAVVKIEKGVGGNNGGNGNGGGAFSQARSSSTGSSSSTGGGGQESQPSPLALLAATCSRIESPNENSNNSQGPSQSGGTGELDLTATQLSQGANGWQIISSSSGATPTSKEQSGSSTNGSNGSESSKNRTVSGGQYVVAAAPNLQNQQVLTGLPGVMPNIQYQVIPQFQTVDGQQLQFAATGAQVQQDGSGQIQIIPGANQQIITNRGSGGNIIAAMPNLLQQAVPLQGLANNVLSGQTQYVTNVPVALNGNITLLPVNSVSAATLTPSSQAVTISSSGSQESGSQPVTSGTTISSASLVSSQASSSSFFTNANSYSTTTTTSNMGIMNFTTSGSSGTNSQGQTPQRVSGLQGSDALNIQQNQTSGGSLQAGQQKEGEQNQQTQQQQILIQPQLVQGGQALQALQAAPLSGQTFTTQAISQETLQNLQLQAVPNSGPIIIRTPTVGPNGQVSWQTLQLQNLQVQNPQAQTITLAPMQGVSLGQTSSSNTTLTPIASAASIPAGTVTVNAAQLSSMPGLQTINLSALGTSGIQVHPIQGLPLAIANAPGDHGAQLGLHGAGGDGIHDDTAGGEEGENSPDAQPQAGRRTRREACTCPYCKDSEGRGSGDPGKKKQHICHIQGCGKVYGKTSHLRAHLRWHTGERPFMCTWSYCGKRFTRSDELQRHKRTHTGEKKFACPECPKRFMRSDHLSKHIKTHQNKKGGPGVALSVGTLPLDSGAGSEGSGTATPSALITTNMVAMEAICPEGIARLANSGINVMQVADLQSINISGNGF
Chain of Hepatocyte nuclear factor 6 (Homo sapiens) (Q9UBC0 whole entry, looked up): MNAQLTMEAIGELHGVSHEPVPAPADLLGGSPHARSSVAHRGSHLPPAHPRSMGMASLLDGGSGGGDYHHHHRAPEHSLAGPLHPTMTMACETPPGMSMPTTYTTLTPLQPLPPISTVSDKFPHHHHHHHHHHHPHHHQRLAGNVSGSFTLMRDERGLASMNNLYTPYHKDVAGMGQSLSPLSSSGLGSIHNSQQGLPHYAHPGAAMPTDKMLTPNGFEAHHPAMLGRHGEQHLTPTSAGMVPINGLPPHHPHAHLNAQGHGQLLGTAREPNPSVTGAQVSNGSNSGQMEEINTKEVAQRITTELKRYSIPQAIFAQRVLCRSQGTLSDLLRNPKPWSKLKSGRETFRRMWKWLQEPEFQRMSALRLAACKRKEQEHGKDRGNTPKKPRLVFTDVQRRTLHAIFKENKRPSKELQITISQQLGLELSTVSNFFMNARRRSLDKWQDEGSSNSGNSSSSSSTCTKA
Chain of Signal transducer and activator of transcription 3 (Homo sapiens) (P40763 whole entry, looked up): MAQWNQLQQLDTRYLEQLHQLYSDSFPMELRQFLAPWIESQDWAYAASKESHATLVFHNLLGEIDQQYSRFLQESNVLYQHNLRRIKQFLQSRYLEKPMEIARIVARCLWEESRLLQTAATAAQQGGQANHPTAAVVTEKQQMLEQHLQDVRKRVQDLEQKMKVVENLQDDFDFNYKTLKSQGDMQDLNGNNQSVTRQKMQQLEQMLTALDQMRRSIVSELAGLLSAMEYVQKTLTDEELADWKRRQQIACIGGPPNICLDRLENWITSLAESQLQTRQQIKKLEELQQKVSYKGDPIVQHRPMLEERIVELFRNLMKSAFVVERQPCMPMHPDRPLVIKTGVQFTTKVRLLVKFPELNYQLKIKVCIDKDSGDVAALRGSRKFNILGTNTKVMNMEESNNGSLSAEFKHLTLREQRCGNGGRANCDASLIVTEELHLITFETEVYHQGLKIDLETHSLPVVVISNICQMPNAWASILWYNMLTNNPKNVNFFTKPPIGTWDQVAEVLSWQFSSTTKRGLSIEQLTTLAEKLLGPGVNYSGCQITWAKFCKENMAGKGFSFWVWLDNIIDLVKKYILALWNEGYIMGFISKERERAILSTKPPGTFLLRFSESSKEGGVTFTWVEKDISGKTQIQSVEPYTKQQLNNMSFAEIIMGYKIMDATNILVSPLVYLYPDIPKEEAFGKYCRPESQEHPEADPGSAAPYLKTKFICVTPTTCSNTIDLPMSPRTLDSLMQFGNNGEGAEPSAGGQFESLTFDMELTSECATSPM
Chain of Bile acid receptor (Homo sapiens) (Q96RI1 whole entry, looked up): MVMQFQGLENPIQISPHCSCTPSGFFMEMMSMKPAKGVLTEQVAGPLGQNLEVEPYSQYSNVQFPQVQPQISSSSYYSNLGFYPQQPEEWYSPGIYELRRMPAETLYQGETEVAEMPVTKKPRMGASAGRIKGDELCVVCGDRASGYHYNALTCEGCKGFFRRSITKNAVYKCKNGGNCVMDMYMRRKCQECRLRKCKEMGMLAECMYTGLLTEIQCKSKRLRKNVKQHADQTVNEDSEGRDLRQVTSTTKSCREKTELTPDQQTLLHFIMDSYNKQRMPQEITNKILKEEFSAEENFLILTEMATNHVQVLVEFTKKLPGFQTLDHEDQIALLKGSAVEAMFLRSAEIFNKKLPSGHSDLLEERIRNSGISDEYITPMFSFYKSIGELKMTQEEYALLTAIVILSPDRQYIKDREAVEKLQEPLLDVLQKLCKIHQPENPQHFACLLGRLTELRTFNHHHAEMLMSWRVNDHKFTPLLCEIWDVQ
Chain of Hypoxia-inducible factor 1-alpha (Homo sapiens) (Q16665 whole entry, looked up): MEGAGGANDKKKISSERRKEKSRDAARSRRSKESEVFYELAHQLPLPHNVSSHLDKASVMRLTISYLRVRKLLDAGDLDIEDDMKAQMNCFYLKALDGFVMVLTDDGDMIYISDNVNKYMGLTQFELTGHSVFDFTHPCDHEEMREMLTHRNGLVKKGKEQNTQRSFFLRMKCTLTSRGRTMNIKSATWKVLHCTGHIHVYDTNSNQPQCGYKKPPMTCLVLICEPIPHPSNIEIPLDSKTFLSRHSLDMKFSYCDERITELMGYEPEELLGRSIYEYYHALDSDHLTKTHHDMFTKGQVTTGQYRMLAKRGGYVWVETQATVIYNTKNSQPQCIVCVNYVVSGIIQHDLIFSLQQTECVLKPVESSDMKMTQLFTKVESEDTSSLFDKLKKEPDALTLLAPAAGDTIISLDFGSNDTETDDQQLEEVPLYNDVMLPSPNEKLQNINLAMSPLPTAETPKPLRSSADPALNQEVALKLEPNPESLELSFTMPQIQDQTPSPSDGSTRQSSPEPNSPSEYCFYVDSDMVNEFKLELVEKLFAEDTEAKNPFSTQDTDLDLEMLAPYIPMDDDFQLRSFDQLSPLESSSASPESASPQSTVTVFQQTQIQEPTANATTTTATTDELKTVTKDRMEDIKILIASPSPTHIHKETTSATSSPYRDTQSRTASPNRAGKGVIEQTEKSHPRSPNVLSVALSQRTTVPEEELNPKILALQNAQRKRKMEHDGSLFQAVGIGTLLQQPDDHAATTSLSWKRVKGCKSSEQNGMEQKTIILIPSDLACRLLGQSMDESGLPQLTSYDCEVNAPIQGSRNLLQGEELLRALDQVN

As for `CCN(Cc1cccc(S(=O)(=O)O)c1)c1ccc(C(=C2C=CC(=[N+](CC)Cc3cccc(S(=O)(=O)O)c3)C=C2)c2ccccc2S(=O)(=O)[O-])cc1`, the compound was classed as inactive in assay [1], in assay [2], in assay [3], in assay [4], in assay [5] and in assay [6]. In addition, the compound was classed as inactive in assay [7], in assay [8], in [9], in [10], in assay [11] and in [12]. The call in assay [13], in assay [14], in assay [15], in assay [16], in assay [17] and in assay [18] was inactive.
With `CCCCCCCCCCCCO`, the outcome in assay [1], in assay [2], in assay [3], in [4], in assay [6] and in assay [7] was inactive. For the same compound, the outcome in assay [8], in [9], in assay [10], in assay [11], in assay [12] and in assay [13] was inactive. For the same compound, the outcome in assay [14], in [15], in [16], in assay [17] and in [18] was inactive.
A word on the AC50: it is the midpoint of the concentration-response curve, whichever way the signal moves. On to `CCCCCCCC[Si](OCC)(OCC)OCC`, for which the AC50 in assay [19] was 127 µM (active); in assay [2], 41.8 µM (active); in [11], 8.67 µM (active) [middle of 4 runs]; in [12], 62.9 µM (active) and 70.5 µM (active); in assay [13] it was 147 µM (active); in assay [14], 159 µM (active). The AC50 in assay [15] was 100 µM (active); in [18], 68.9 µM (active) and 100 µM (active). Further, the compound was called inactive in assay [19], in assay [2], in assay [3], in assay [4], in assay [6] and in [7]. Besides, the call in assay [8], in assay [10], in assay [12], in [20], in assay [13] and in [14] was inactive. The compound was classed as inactive in [15], in assay [16], in [17] and in assay [18].
